Source: PMC4336329 (PLoS ONE, 2015)
The campaign covered roughly 310,000 compounds. About 14,000 (4.5%) showed an effect of 50% or more. The effect is printed as a negative number. Shown is part of a subset that was picked to be rich in strong results.

Each compound was assayed against human ether-à-go-go-related gene (hERG) potassium channel (human, UniProt Q12809) (assay: primary screen, population patch clamp on CHO cells stably expressing hERG; higher = less effect of the substance).
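Further: peak tail current of the secondary pulse compared with the same well before compound.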

human ether-à-go-go-related gene (hERG) potassium channel, sequence (Q12809 whole entry, looked up): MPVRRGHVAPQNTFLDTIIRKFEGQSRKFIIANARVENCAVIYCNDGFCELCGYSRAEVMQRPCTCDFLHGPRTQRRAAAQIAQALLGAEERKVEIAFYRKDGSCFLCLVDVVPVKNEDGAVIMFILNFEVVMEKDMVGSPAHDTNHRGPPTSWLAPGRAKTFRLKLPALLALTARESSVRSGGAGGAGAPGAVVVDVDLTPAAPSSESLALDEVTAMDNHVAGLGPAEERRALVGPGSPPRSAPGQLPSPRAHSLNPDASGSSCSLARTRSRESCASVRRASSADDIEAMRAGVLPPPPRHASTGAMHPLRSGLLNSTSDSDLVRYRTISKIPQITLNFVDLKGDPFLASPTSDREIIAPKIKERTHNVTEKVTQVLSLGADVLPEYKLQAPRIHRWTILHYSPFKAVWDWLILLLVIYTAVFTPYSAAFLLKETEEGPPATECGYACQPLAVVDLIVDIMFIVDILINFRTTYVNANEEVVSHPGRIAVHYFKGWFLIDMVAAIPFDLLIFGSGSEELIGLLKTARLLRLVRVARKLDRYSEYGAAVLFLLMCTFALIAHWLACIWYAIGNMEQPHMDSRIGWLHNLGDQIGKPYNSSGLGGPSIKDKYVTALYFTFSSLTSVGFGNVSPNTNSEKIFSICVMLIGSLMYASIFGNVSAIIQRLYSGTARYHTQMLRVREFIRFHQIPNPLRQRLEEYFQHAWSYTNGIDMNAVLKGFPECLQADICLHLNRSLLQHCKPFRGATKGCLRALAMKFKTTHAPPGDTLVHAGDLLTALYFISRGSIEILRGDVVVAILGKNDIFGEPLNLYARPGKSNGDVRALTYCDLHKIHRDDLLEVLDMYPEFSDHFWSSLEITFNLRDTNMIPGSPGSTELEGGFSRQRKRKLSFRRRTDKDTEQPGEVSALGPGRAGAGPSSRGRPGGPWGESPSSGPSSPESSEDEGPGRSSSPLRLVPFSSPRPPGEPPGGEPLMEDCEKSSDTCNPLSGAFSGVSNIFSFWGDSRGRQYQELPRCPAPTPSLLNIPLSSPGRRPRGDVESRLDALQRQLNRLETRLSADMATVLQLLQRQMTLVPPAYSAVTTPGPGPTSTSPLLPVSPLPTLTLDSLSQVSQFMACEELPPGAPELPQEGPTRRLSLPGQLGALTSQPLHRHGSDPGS

Structure (SMILES)	hERG current change (%, negative = inhibition) at 10uM [%]
COc1ccc(Nc2cc(C)nc3c(C)cccc23)cc1OC	-21.3
CC(C)c1cc(=O)n2[nH]c(SCc3ccccc3Cl)nc2n1	23.7
Cc1ccc(/C=N/NC(=S)NCCc2ccccc2)s1	27.9
CN1CCC(=NNC(=O)c2ccc(N(Cc3ccc(Cl)cc3)S(C)(=O)=O)cc2)CC1	-38
CC(=O)Nc1ccc(Br)cc1C(=O)C(=O)O	-2.93
CC(C)(C)NC(=O)/C(=C\C=C\c1ccccc1)NC(=O)c1ccc([N+](=O)[O-])cc1	-35.1
Cc1cccn2c(=O)c3cc(C(=O)NCCN4CCOCC4)n(C)c3nc12	-3.18
COC(=O)c1c(NC(C)=O)sc(C(=O)Nc2ccccc2OC)c1C	16.2
Br.C=CCn1c(=N)n(CC(=O)c2ccc(OC)cc2)c2ccccc21	-43.7
O=C(COc1ccc(Br)cc1)N1CCN(c2ccc([N+](=O)[O-])c(N3CCCCC3)c2)CC1	-14.1
CCn1cc(-c2nnnn2-c2ccc(Cl)cc2)c(=O)c2ccccc21	-58.8
Cc1ccc(S(=O)(=O)N(C)c2c(C)ccc(S(N)(=O)=O)c2C)cc1	-10.9
Cc1ccc(OCC(=O)NCC(=O)Nc2ccc(F)c(F)c2F)c([N+](=O)[O-])n1	-34.4
CCNC(=S)Nc1ccc(Cc2nc3ccccc3[nH]2)cc1	9.19
CCOC(=O)Cc1nnc(NC(=O)CSc2ccccc2)s1	7.53
O=c1oc2cc(OCc3ccc(C(F)(F)F)cc3)ccc2cc1-c1ccccn1	10.4
O=C(c1ccco1)N1CCC(c2nc3ccccc3[nH]2)CC1	-5.9
Cc1cc(NC(=O)c2cccc(S(=O)(=O)N3CCOCC3)c2)c2ccccc2n1	-16.2
CC(C)N(Cc1ccccc1)CC(O)COc1ccc(S(=O)(=O)N2CCOCC2)cc1Cl (stereo not shown)	-32.3
CCC(C)NC(=O)c1ccccc1NC(=O)Nc1ccccc1 (stereo not shown)	3.24
O=C(COc1ccccc1Cl)Nc1cccc(S(=O)(=O)NC2=NCCCCC2)c1	-5.14
CCOc1ccc(C(C)NC(=O)c2ccccc2OCc2c(C)noc2C)cc1OCC (stereo not shown)	-23.8

Structure (SMILES)	hERG current change (%, negative = inhibition) at 10uM [%]
Cc1ccc2nc(C)cc(N/N=C/c3cccc(O)c3)c2c1	12.4
Cc1c2cnn(CC(=O)NCCCN3CC(C)CC(C)C3)c(=O)c2c(C)n1Cc1ccc(Cl)cc1 (stereo not shown)	-52.6
O=C(Nc1nccs1)c1ccc(F)c(S(=O)(=O)N2CCOCC2)c1	-18.8
COc1cccc(C2CC(c3cccs3)=NN2S(C)(=O)=O)c1OC (stereo not shown)	7.29
C/C=C/c1ccc(OCCCNC)c(OC)c1.O=C(O)C(=O)O	-44.6
COc1ccc(NC(=O)CN2CCN(c3ccc(C)cc3C)CC2)cc1	-60.7
O=C(CSc1nnc(Cc2cccs2)n1Cc1ccco1)Nc1ccc(Cl)cc1Cl	-57.1
CCOC(=O)c1cc2c(=O)n3cccc(C)c3nc2n(CC(C)C)c1=NC(=O)c1ccco1	-69.7
CCOc1ccc(NS(=O)(=O)c2ccc(NC(=S)NC(=O)CC(C)C)cc2)cc1	8.92
O=C(O)C1(c2ccccc2)CCN(S(=O)(=O)c2cccs2)CC1	5.95
COc1ccc(Oc2ncccc2[N+](=O)[O-])cc1	6.57
N/C(=N\N=C\c1ccnc2ccccc12)SC1CC(=O)N(c2ccc(Br)cc2)C1=O (stereo not shown)	0.637
COc1ccc(C(CC(=O)O)c2ccc3c(c2)OCO3)cc1 (stereo not shown)	14.7
O=C(CCn1nc(-c2ccc(Cl)cc2)ccc1=O)NCc1ccccn1	-32
O=C(CCc1nc(-c2ccccc2F)no1)NCCN1CCc2ccccc2C1	-50.4
CC[C@@]1(O)C(=O)OCc2c1cc1n(c2=O)Cc2cc3c(CN(C)C)c(O)ccc3nc2-1.Cl	13.6
CCOC(=O)c1ccc(NC(=O)N2CCN(Cc3ccccc3)CC2)cc1	-11.1
Cc1cc(C)c(OCCCNCc2ccccc2)c(Br)c1.O=C(O)C(=O)O	-10.7
COc1ccc(C2Nc3ccccc3NC3=C2C(=O)CC(C)(C)C3)cc1O (stereo not shown)	19
COc1ccc(NC(=O)CN2CCCCC2)cc1.O=C(O)C(=O)O	3.8
COc1ccc(OC)c(NC(=O)COC(=O)Cn2nnc(-c3ccccc3)n2)c1	2.66
N#Cc1nc(-c2ccco2)oc1N1CCN(c2ccccc2)CC1	-62.9

Structure (SMILES)	hERG current change (%, negative = inhibition) at 10uM [%]
CCN(Cc1ccncc1)C(=O)c1cc(COc2ccc(F)cc2F)on1	-36
CN1CCCC(OC(=O)c2cc(Cl)cc(Cl)c2)C1.Cl (stereo not shown)	-43.4
COc1ccccc1NC(=O)CSc1nnc(C)n1Cc1ccccc1	-34.5
O=C(O)c1ccc(S(=O)(=O)N2CCC(n3nnc4cc(C(F)(F)F)ccc43)CC2)cc1	-37.7
Clc1ccc(CN(CC2CCCO2)C(c2cccs2)c2nnnn2C2CCCC2)cc1 (stereo not shown)	3.97
CCn1cc(/C=C/C(=O)Nc2ccc(C)cc2Br)cn1	-30.7
CC(NC(=O)c1ccc(NC2=NC3CS(=O)(=O)CC3S2)cc1)c1ccccc1 (stereo not shown)	12.9
O=C(Nc1cccc(Cl)c1)OCc1cn(-c2ccc(Cl)cc2)nn1	1.69
Cc1ccc(S(=O)(=O)NCC(=O)N(CC(=O)NCC2CCCO2)Cc2ccc(Cl)cc2)cc1 (stereo not shown)	-11
C[n+]1ccccc1C1CCCC/C1=N\Nc1ccc([N+](=O)[O-])cc1[N+](=O)[O-].[I-] (stereo not shown)	-11.8
CC(C)c1ccc(NC(=S)NCCc2c[nH]c3ccccc23)cc1	10.8
COC(=O)CCCn1nc(NC(=O)COc2ccc(F)cc2)cc1C	-5.47
O=C1NC(c2ccccc2)=NC1(NS(=O)(=O)c1ccccc1)C(F)(F)F (stereo not shown)	-3.5
Cc1cc(C)c[n+](CC(=O)c2c(C)cc(C)c([N+](=O)[O-])c2C)c1.[Br-]	-68.6
O=c1[nH]c(=O)n(C2OC(CO)C(O)C2O)cc1Br (stereo not shown)	26.2
CCCN(CCC)CC(O)Cn1c2ccccc2c2ccccc21 (stereo not shown)	-32.1
CCc1ccc2c(CC(=O)Nc3cccc(S(=O)(=O)N4CCOCC4)c3)coc2c1	-0.796
Cn1cnc2cc(NCc3ccc(Cl)cc3)ccc21	-18.3
O=C(CN1CCC(n2nnc3ccccc32)CC1)NCc1cccs1	-60.2
COc1ccc(C(CNC(=O)COc2ccccc2OC)N2CCCCC2)cc1 (stereo not shown)	-19.5
O=C(CSc1nc2c(cnn2-c2ccc(F)cc2)c(=O)[nH]1)N1CCCc2ccccc21	10.1
COc1ccc(C(=O)NCCc2ccc(C)cc2)cc1OC1CCN(C(C)=O)CC1	-4.05

Structure (SMILES)	hERG current change (%, negative = inhibition) at 10uM [%]
O=C(CN1C(=O)NC(c2ccccc2)(c2ccccc2)C1=O)N1CCN(c2ccccc2F)CC1	-17.4
Cc1cc(C)c(NC(=O)CSc2nnc(-c3ccncc3)n2Cc2ccco2)c(C)c1	-31.6
CC1CC1C(=O)OCC(=O)Nc1ccccc1Oc1ccccc1 (stereo not shown)	13.9
Cc1cc(C)n2nc(SC(C)C(=O)N3CCC4(CC3)OCCO4)nc2n1 (stereo not shown)	-0.197
CCOC(=O)c1ccc(NC(=O)COc2ccc(CNC3CCCCC3)cc2OC)cc1	-26
COc1cc2c(cc1OC)CN(C(C)C(=O)N1CCc3ccccc31)CC2 (stereo not shown)	-14
O=C(Nc1cccc(Cl)c1)N(CCN1CCOCC1)Cc1cccc(Cl)c1	-22.1
N=c1c(C(=O)NCCN2CCOCC2)cc2c(=O)n3ccccc3nc2n1Cc1ccc(F)cc1	-76.5
Nc1nc(Sc2ncccc2[N+](=O)[O-])n[nH]1	3.27
Cc1oc(S(=O)(=O)N2CCCC2)cc1C(=O)Nc1ccccc1	7.38
CC(C)N1CCC(N2CCN(Cc3cnc(-c4ccccc4)s3)CC2CCO)CC1 (stereo not shown)	-15.6
COc1cccc(Cn2c(Oc3cccc(C)c3)nc3c2c(=O)n(C)c(=O)n3C)c1	-9.7
CCOC(=O)C1(CCOc2ccccc2)CCN(C(=O)c2ccc(-n3cccn3)cc2)CC1	-78.9
COc1ccc(OCC(O)CNC(=O)/C=C/c2cccc([N+](=O)[O-])c2)cc1 (stereo not shown)	17.6
Cc1ccc2[nH]c(=O)c(CN(CCCN(C)C)C(=S)NCCc3ccccc3)cc2c1	-42
CCC(C)NCCOCCOc1ccc(Cl)cc1Br.O=C(O)C(=O)O (stereo not shown)	-51.1
Cc1ccc(C(O)CN2C3=NCCCN3c3ccccc32)cc1.Cl (stereo not shown)	-67.4
CCC1C2CC3C4N(C)c5ccccc5C45CC(C2C5O)N3[C@@H]1O (stereo partly shown)	-28.5
O=C(Nc1cccc(C(F)(F)F)c1)c1cccnc1N1CCN(CCO)CC1	-63.8
Cc1cccc(N2CC(C)Cn3c2nc2c3c(=O)[nH]c(=O)n2C)c1 (stereo not shown)	-0.757
Cc1ccc(CN2CCC(n3nccc3NC(=O)C3CCOC3)CC2)cc1C (stereo not shown)	-20.5
COc1ccccc1NC(=O)COC(=O)C1CCN(/C=C/C(=O)C(F)(F)F)CC1	-49.6
